Only a selection was taken, and hits are over-represented in it overall.
FECH block: human FECH heme synthesis enzyme inhibition | AID 1671448 | purified FECH, Ni-mesoporphyrin absorbance 550 nm | calls only at 10 µM (by protocol) | 20,000 compounds, 3.3% hits;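 active = enzyme reaction rate more than 3 SD below the solvent-only control wells on the same plate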;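 note: lower slope than DMSO wells means FECH inhibition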
Target sequence (P22830 whole entry, looked up): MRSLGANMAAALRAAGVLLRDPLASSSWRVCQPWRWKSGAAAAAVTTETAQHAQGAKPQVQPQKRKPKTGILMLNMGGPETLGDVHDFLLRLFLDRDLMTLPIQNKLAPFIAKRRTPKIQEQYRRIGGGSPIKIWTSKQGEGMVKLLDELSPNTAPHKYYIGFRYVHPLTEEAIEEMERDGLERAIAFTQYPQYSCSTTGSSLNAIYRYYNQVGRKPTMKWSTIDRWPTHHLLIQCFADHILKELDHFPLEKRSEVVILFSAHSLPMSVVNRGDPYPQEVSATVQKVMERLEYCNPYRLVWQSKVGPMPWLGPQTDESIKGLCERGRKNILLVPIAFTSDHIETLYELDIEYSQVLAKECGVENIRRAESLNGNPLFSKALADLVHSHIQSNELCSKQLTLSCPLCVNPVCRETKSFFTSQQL
Of the large screens only hits and unclear results are named; the others gave an inactive call.

CN1[C@@H](c2ccccc2)[C@@H](C(=O)NCCn2ccnc2)C[C@@]1(C)C(=O)O	none
COc1ccc(CNc2nc3nc(CNc4ccccc4)cc(=O)n3[nH]2)cc1	none
COc1ccc(-c2ncc3c(=O)n(Cc4cccnc4)c(=O)n(C)c3n2)cc1	FECH block active
O=C(NCc1ccccc1F)c1cccn1-c1nnc(N2CCCCC2)s1	FECH block active
COc1ccc(C(=O)N2CCc3c(c(C(=O)NCc4ccccc4)nn3C)C2)cc1	none
Cc1nc(C(=O)N2CC[C@@H](c3ccc4ccccc4c3)[C@H](O)C2)c(C)o1	none
NS(=O)(=O)c1ccc(CCNC(=O)c2cc(-c3ccc(Cl)cc3)on2)cc1	none
Cc1cccc(NS(=O)(=O)c2cc(C(=O)N3CCCC3)cs2)c1C	FECH block active
CCCc1nc2nc[nH]n2c(=O)c1NC(=O)Nc1ccc(Br)cc1	none
Cc1ccccc1-c1ncc(CN2CCC3(CC2)CNC(=O)C3)s1	none
Cc1ccc(C(=O)N(Cc2nc3nc(C)cc(C)n3n2)c2cccc(C)c2)cc1	FECH block active
Nc1ccc(S(=O)(=O)N2CCOCC2)cc1S(N)(=O)=O	FECH block active
O=C(NCC1(c2ccccc2)CCOCC1)c1cc(C2CC2)[nH]n1	none
Cc1ccccc1-c1cc(N2CCN(S(=O)(=O)c3cccc(Cl)c3)CC2)ncn1	none
Cc1cc(N(C)Cc2ncccc2C)nc(-c2ccccc2)n1	none
Cc1ccc(CN2CCCN(CC(=O)Nc3cccc(Cl)c3)S2(=O)=O)cc1	none
Cc1ccccc1CNS(=O)(=O)c1cc(C(=O)N2CCCC2)cs1	none
COc1ccc(NCc2cc(=O)n3[nH]c(-c4ccc(C(C)(C)C)cc4)nc3n2)cc1	none
O=S1(=O)N(Cc2ccccc2Cl)CCCN1Cc1ccc(F)cc1Cl	FECH block active
CCc1cc(CN(C)c2nccc(-c3ccc(C)nc3C)n2)on1	none
COc1ccc(-c2ncc3c(=O)n(Cc4cccc(OC)c4)c(=O)n(C)c3n2)cc1	none
COc1ccccc1N1CCN(Cc2cc(=O)n3[nH]c(-c4cccc(C)c4)nc3n2)CC1	FECH block active
Cc1ccc(NCc2cc(=O)n3[nH]c(NCc4ccc(F)cc4)nc3n2)cc1C	none
CCCCC1C=CCN1C(=O)c1ccnc(C(C)C)n1 (configuration not stated)	none
CCN1C(SCC(=O)Nc2cccc(Br)c2)=NS(=O)(=O)c2ccccc21	FECH block active
Cc1ccc(N(Cc2nc3nc(C)cc(C)n3n2)S(=O)(=O)c2ccccc2)cc1	FECH block active
Cc1cc(=O)[nH]c(SCc2nc(-c3ccccc3C)oc2C)n1	none
CCCc1cc(=O)n2[nH]c(CNc3ccccc3)nc2n1	FECH block active
Cc1cccc(-c2ccc(N3CCCC(C(=O)NCC(C)C)C3)nn2)c1 (configuration not stated)	none
Cc1ccc(C)c(NC(=O)CSCc2nc(-c3ccccc3)no2)c1	none
COCc1nnc(NC(=O)CN2CCCC(c3nnc4ccccn34)C2)s1 (configuration not stated)	none
Cc1ccc(C2=CC(c3ccc(F)cc3)n3nc(NS(=O)(=O)c4ccccc4)nc3N2)cc1 (configuration not stated)	none
Cc1cc(C)cc(Oc2cc(SCC(=O)Nc3ccc(F)cc3Cl)ncn2)c1	FECH block active
O=C1CN(Cc2ccc(F)cc2Cl)S(=O)(=O)c2ccccc2N1Cc1ccccc1F	none
Cc1nc2ncnn2c(Sc2ccccc2NC(=O)c2ccccc2Br)c1C	none
CCC(=O)Nc1nc2n(n1)C(c1c(F)cccc1Cl)C=C(c1ccc(Cl)cc1)N2 (configuration not stated)	none
COc1cc(NC(=O)N2CCC(n3cnc4cccnc43)CC2)cc(OC)c1OC	none
Cc1ccc2nc(C)c(C(=O)NC3CC(=O)N(C(C)C)C3)cc2c1 (configuration not stated)	none
Cc1ccccc1NC(=O)CCNC(=O)COc1c(C)ccc(C)c1C	none
C=CCSC(C)C(=O)N1CCOc2c(O)cc(-c3cccnc3)cc2C1 (configuration not stated)	none
CC(Cn1cncn1)NCc1cc(-c2ccco2)on1 (configuration not stated)	none
COc1cccc(C(=O)N(Cc2nc3nc(C)cc(C)n3n2)c2ccc(Cl)cc2)c1	none
COc1ccc(OC)c(NC(=O)CN2CCCN(Cc3ccccc3)S2(=O)=O)c1	none
O=C(NC1CCCCC1)c1nc[nH]c1C(=O)NCC1CC1	none
CC(C)CN(CC(C)C)c1ncc(NS(=O)(=O)c2ccccc2)cc1C(=O)O	none
Cc1ccc(S(=O)(=O)N2CCN(c3nc(C)cc(N(C)C)n3)CC2)cc1	none
COc1ccc(Nc2cc(C)nc(Nc3ccc(NC(=O)c4cccc(F)c4)cc3)n2)cc1	none
Cc1nc(CCNC(=O)c2cnn(Cc3ccccc3)c2)cc(=O)[nH]1	none
Cc1ccc2[nH]c(CN(C)Cc3nc(-c4cccnc4)no3)nc2c1C	FECH block active
Cc1cc(C)c(S(=O)(=O)NCCn2c(-c3ccccc3)nc3cccnc32)c(C)c1	none
CCc1nc2nc(C)c(NC(=O)Nc3cccc(Cl)c3)c(=O)n2[nH]1	none
COc1ccccc1-c1nc(Cn2c(=O)c3cnc(-c4ccc(C)cc4)nc3n(C)c2=O)c(C)o1	FECH block active
Cc1ccccc1-c1nc2nc(CNc3cccc(C(F)(F)F)c3)cc(=O)n2[nH]1	none
CCc1cc(NC(C)Cn2cccn2)nc(N2CCOCC2)n1 (configuration not stated)	none
Cc1cccc(NCc2cc(=O)n3[nH]c(NCc4ccccc4)nc3n2)c1C	none
Cc1cccnc1CC(C)NC(=O)CSCc1ccccc1Cl (configuration not stated)	none
O=S(=O)(c1cccc(Cl)c1)N1CCN(Cc2nc3cccnc3n2-c2ccc(F)cc2)CC1	none
CCc1c(C)nc2ncnn2c1Sc1ccccc1NC(=O)c1cc(OC)cc(OC)c1	none
Cc1ccc(S(=O)(=O)Nc2cnc(N3CC=C(c4ccccc4C)CC3)c(C(=O)O)c2)cc1	FECH block active
COc1cccc(C(=O)N(Cc2nc3nc(C)cc(C)n3n2)c2ccc(F)cc2)c1	none
Cc1cccc(C(=O)N(Cc2nc3nc(C)cc(C)n3n2)c2ccccc2)c1	FECH block active
CCn1cc(S(=O)(=O)N2C[C@@H]3C4CCC(CC4)[C@@H]3C2)cn1	none
CC(C)(C)CNC(=O)c1[nH]cnc1C(=O)NC1CCCCC1	none
CCc1ccc(NS(=O)(=O)c2ccc3c(c2)C(=O)NC3)cc1	none
Cc1cnn(C(C)C2CC2)c1NC(=O)c1ccc(Cn2cnnn2)cc1 (configuration not stated)	none
CCc1ccc2c(c1)-c1ccccc1S(=O)(=O)N2CC(=O)Nc1ccccc1Oc1ccccc1	none
Cc1cccc(CN2CCCN(CC(=O)Nc3cc(C)ccc3C)S2(=O)=O)c1	none
CCCc1cc(=O)n2[nH]c(CNc3cccc(Cl)c3C)nc2n1	FECH block active
O=S(=O)(NCCn1c(-c2ccccc2)nc2cccnc21)c1ccc2c(c1)CCCC2	none
COc1ccc(Nc2cc(C)nc(Nc3ccc(NC(=O)C(C)C)cc3)n2)cc1	none
C=CCN(CC#Cc1ccccc1)Cc1cnc(C)[nH]1	none
Cc1ccc(NS(=O)(=O)c2ccc(N)c(S(N)(=O)=O)c2)c(C)c1	FECH block active
COc1ccc(CCCNC(=O)c2ccc(-c3cn[nH]c3)nc2)cc1	none
O=C1CN(Cc2ccc(F)cc2)S(=O)(=O)c2ccccc2N1Cc1ccccc1	none
C=CCn1cc(CN[C@H](C)c2cccc(OC)c2)c(C)n1	FECH block active
Cc1cccc2cc(CN3CCOCC(CN(C)C)C3)c(=O)[nH]c12 (configuration not stated)	none
Cc1nnn(C23C[C@@H]4C[C@@H](CC(NCC(=O)NCc5ccccc5F)(C4)C2)C3)n1	none

Screens (PubChem)
